Results taken from PubChem BioAssay AID2069 (Sanford-Burnham Center for Chemical Genomics, 2009).
The whole screen tested about 1,200 compounds, of which about 210 (18%) were called active. Not all results are given here. Values without a mark were called inactive. Rule as the data show it: active = inhibition above about 30%; inactive = the rest.

Test: HTRF signal interference by compounds, confirmation, artefact control for SUMOylation inhibitor project, biochemical, uHTS (AID 2069)
Details: HTRF interference counterscreen, fluorescence, at 35 µM, stronger effect = higher value

Row | SMILES | inhibition
1 | Cc1[nH]n(-c2ncc(-c3ccccc3)s2)c(=O)c1C(c1ccc(Cl)cc1)C(C#N)C#N (stereo not drawn) | -20.6%
2 | CCCN(C(=O)c1cc2c(s1)CCC2)c1c(N)n(Cc2ccccc2)c(=O)[nH]c1=O | -3.9%
3 | CCCS(=O)(=O)c1c(S(=O)(=O)CCC)c2c(N)cccn2c1C(=O)c1ccc(Br)cc1 | 6.7%
4 | NC(=O)c1ccc(N=C2C(=O)Nc3ccc([N+](=O)[O-])cc32)cc1 | -4.65%
5 | Cn1c(-c2ccc(C=O)s2)nc2c3ccccc3c3ccccc3c21 | 22.3%
6 | CC(=O)Nc1ccc(NC(=O)Cn2c(-c3ccc(F)cc3)cnc2SCC(=O)Nc2c(C)cccc2C)cc1 | -6.5%
7 | COc1ccc(CCNC(=O)c2ccc3nc(-c4ccco4)c(-c4ccco4)nc3c2)cc1OC | 13.3%
8 | O=c1c2ccccc2nc2n1CCC2 | 31.4% (active)
9 | O=C(CSc1nnc(SCc2ccc(Cl)cc2)s1)N/N=C/c1c[nH]c2ccccc12 | 9.75%
10 | COc1ccc(NC(=O)CN2C(=O)S/C(=C/c3cccn3-c3ccc(C(=O)O)cc3)C2=O)cc1 | 8%
11 | O=C(N=Nc1c(O)n(Cc2ccccc2)c2ccccc12)c1cc2ccccc2cc1O | 10.8%
12 | Oc1cccc(C=NCc2ccccc2)c1O | -0.8%
13 | O=C(Nc1ccc(-n2nncc2-c2ccco2)cc1)c1cc2ccccc2oc1=O | 9.4%
14 | Cc1ccc(-c2nc3ccccc3o2)cc1NC(=O)c1ccc2c(c1)OCO2 | 16.6%
15 | COc1ccccc1C(=O)Nc1sc2c(c1C(=O)NCc1ccco1)CCCC2 | 33.8% (active)
16 | Cc1ccc(-n2nc(C)c3c2OC(N)=C(C#N)C3c2ccoc2)cc1 (stereo not drawn) | 1.75%
17 | O=C(Nc1ccc2nc(-c3ccco3)c(-c3ccco3)nc2c1)N1CCN(c2ccccn2)CC1 | 12.2%
18 | COc1ccc(NCc2cc3ccccc3[nH]c2=O)cc1 | 11.8%
19 | O=C(Nc1cccc2cccc(NC(=O)c3ccco3)c12)c1ccco1 | -6.45%
20 | CCN1C(=O)c2cccc3c(N)ccc1c23 | -24.4%
21 | Cc1cccn2c(=O)c3cc(S(=O)(=O)c4ccccc4)c(=N)n(Cc4ccco4)c3nc12 | 5.25%
22 | Cc1ccc(NC(=O)Cn2nc(C(=O)Nc3ccc(C)cc3)ccc2=O)cc1 | 4.7%
23 | O=C(NNC(=O)c1sc2ccccc2c1Cl)Nc1ccc(Cl)cc1 | -5%
24 | O=C(O)/C=C\c1cn(-c2ccccc2)nc1-c1cc2ccccc2o1 | 48.1% (active)

Row | SMILES | inhibition
25 | CCCCCCC(C)OC(=O)c1ccccc1C(=O)O (stereo not drawn) | 3.05%
26 | O=C(NN1C(=O)CSC1=S)C(=O)NN1C(=O)CSC1=S | 32.4% (active)
27 | COc1ccc(OC)c(/C=C2\S/C(=N/NC(=O)c3ccc4ccccc4c3)NC2=O)c1 | 8.75%
28 | COc1cc(NC(=O)c2cnc(N)s2)cc(C(=O)Nc2cccc(C(F)(F)F)c2)c1 | 8.1%
29 | Nc1ccc2nn(-c3ccccc3)nc2c1 | 66% (active)
30 | COc1ccc(-n2c(NC(=O)c3ccco3)c(C#N)c3nc4ccccc4nc32)cc1 | 4.15%
31 | CCOc1cccc(CNc2ccc(O)cc2)c1OCc1ccc(Cl)cc1Cl | 17.7%
32 | [O-]/C(=C(\C(=S)Nc1cccc2ccccc12)[n+]1cccc(CO)c1)c1ccc(Cl)s1 | -14.8%
33 | N#Cc1sc2nc(-c3ccccc3)cc(-c3ccco3)c2c1N | 26.3%
34 | Cc1ccc(-c2nn(-c3ccccc3)cc2/C=C2\SC(=S)N(CCCCCC(=O)O)C2=O)o1 | 37% (active)
35 | CC(=O)Nc1ccc(-c2nc3ccc(NC(C)=O)cc3o2)cc1 | 40.8% (active)
36 | Cc1n[nH]c(=S)n(NC(=O)/C=C/C(=O)Nn2c(=S)[nH]nc(C)c2=O)c1=O | 51.5% (active)
37 | Cc1ccc(/C=N/NC(=O)c2cccc(S(=O)(=O)Nc3cccc(Cl)c3)c2)o1 | 9.55%
38 | Cc1nn(-c2ccccn2)c2c1C(=O)C(Br)CC2 (stereo not drawn) | -0.05%
39 | Cc1ccc(S(=O)(=O)c2cc3c(=O)n4ccccc4nc3n(Cc3ccco3)c2=N)cc1C | 9.75%
40 | Cc1cccc2nc(-c3ccco3)c(Nc3ccc4c(c3)OCO4)n12 | -6.85%
41 | Cc1c(O)ccc2c(CC(=O)N[C@@H](Cc3ccc(O)cc3)C(=O)O)cc(=O)oc12 | 39.9% (active)
42 | CCOC(=O)N1CCN(C2=C(NS(=O)(=O)c3ccc(C)cc3)C(=O)c3ccccc3C2=O)CC1 | -12.7%
43 | Cc1cccn2c(=O)c3cc(C(=O)NC4CCCCCC4)sc3nc12 | 31.1% (active)
44 | CCC(C)n1c(NC(=O)c2ccccc2)c(C#N)c2nc3ccccc3nc21 (stereo not drawn) | 11.8%
45 | N#CCCN(Cc1cccnc1)C(=S)NC1CC2C=CC1C2 (stereo not drawn) | -9.75%
46 | O=C(CSc1nnc(SCc2ccccc2)s1)N/N=C/C=C\c1ccco1 | 3.25%
47 | O=C(NNc1cc(N2CCOCC2)nc(N2CCOCC2)n1)c1ccc([N+](=O)[O-])cc1 | 1.6%
48 | O=C(N=Nc1c(O)[nH]c2ccc([N+](=O)[O-])cc12)c1ccccc1Cl | 7.65%

Row | SMILES | inhibition
49 | Cc1ccc(/C=C2\SC(=S)N(c3cccnc3)C2=O)o1 | 4.85%
50 | O=[N+]([O-])c1ccc(O)c(/C=N/NC(=S)Nc2ccc(Cl)cc2Cl)c1 | -23.9%
51 | O=C(NN1C(=O)/C(=C/C=C/c2ccco2)SC1=S)c1ccncc1 | 16.8%
52 | Nc1ccc(-c2nc3ccc(N)cc3[nH]2)cc1 | 66.3% (active)
53 | Cn1c(-c2ccc(C=O)s2)nc2ccccc21 | 49.1% (active)
54 | C[n+]1cccc2cccc([O-])c21 | 5.4%
55 | C[n+]1cccc2c(Br)ccc([O-])c21 | -20.8%
56 | CCOC(=O)c1c(CSc2ccccc2)n(C)c2cc(Br)c(OCC(O)CNC(CO)(CO)CO)cc12 (stereo not drawn) | 0.05%
57 | O=C(Nc1ccccc1O)c1cc(S(=O)(=O)N2CCOCC2)c(Cl)cc1Cl | 10.6%
58 | O=[N+]([O-])c1cc(C=Nc2cccc3c(O)cccc23)ccc1Cl | -17.1%
59 | O=C1NC(=Nc2ccc3ccccc3c2)S/C1=C/c1ccco1 | 9.5%
60 | COc1ccc2nc3cccc(OC)c3nc2c1 | 11.7%
61 | CCCCOc1ccc(/C=C/C(=O)Nc2ccc(C(N)=O)cc2)cc1 | 10.9%
62 | Brc1ccc(OCCN2CCOCC2)cc1 | -8.15%
63 | COC(=O)c1ccccc1NC1=C/C(=N\S(=O)(=O)c2cccs2)c2ccccc2C1=O | 1.7%
64 | O=C(CSc1ccc(Br)c2cccc(Cl)c12)Nc1ccc(S(=O)(=O)Nc2nccs2)cc1 | -50.4%
65 | Cn1cccc1/C=N/NC(=O)c1sc2cc(Cl)ccc2c1Cl | 15%
66 | Cc1ccc(S(=O)(=O)C(C#N)c2nc3ccccc3nc2N2CC(C)OC(C)C2)cc1C (stereo not drawn) | 4.8%
67 | Oc1ccc(N=Cc2ccc(OCc3ccccc3)cc2)cc1 | -5.35%
68 | Cc1ccc2nsnc2c1NC(=O)c1ccc(-c2cc(Cl)ccc2Cl)o1 | 20.6%
69 | O=C(NC(=S)Nc1cccc2c(O)cccc12)c1ccco1 | -6.9%
70 | Cc1cccc(C)c1OCC(=O)N=Nc1c(O)[nH]c2ccc(Br)cc12 | -1.15%
71 | N#Cc1c2nc3ccccc3nc2n2cc(NC(=O)c3ccc(F)cc3)ccc12 | 3%
72 | CCc1ccc2c(c1)c1nc(C)sc1n2CC | 0.45%

Row | SMILES | inhibition
73 | O=c1c2ccccc2oc2cc(NCCCN3CCOCC3)ccc12 | 57.9% (active)
74 | NC(=S)n1[nH]c(-c2ccc([N+](=O)[O-])cc2)c(N=Nc2cccc(Cl)c2)c1=O | 10.7%
75 | O=C(O)c1cccc([N+](=O)[O-])c1C(=O)Nc1cccc2ccccc12 | -3.8%
76 | CC(O)C(=O)N/N=C/c1cccc(Cl)c1Cl (stereo not drawn) | -5.5%
77 | COCCNC(=S)Nc1cccc2cnccc12 | 4.9%
78 | CC(=O)c1ccc2c(c1)C1C=CCC1C(C(=O)O)N2 (stereo not drawn) | 70.7% (active)
79 | S=c1[nH]nc(-c2ccncc2)n1/N=C/c1cn(-c2ccccc2)nc1-c1ccc(Cl)cc1 | -1.35%
80 | CCOc1cc(CNc2cccc3ccccc23)cc(Br)c1OCC(=O)NC(C)(C)C | 12.7%
81 | O=c1c2ccccc2nc(COc2ccccc2)n1/N=C/c1cc([N+](=O)[O-])ccc1O | -7.1%
82 | O=S(=O)(Nc1ccc(O)c2ccccc12)c1cccs1 | -16.9%
83 | CCc1ccc2c(c1)C(NC(C)=O)C(=O)N2CCN1CCOCC1 (stereo not drawn) | 30.8% (active)
84 | COc1ccc2c(c1)-c1nc(/N=C/c3cccc(OC)c3O)sc1CC2 | 1.05%
85 | O=C(N/N=C/c1cc(Br)cc(Br)c1O)c1ccncc1 | 12.4%
86 | CN(CCO)c1nc(N)c2c(N)nc3c(c2c1C#N)CC(=O)N3C1CCCC1 | 43.9% (active)
87 | N=c1c(S(=O)(=O)c2ccc(Cl)cc2)cc2c(=O)n3ccccc3nc2n1Cc1ccco1 | -23.2%
88 | CC(=O)Oc1ccc2c(C)c(CC(C)O)c(=O)oc2c1 (stereo not drawn) | 42.2% (active)
89 | O=c1cc(-c2ccc(F)cc2)[nH][nH]1 | -7.15%
90 | S=C(Nc1ccc2nsnc2c1)N1CCCCC1 | 16.2%
91 | COc1cc(NS(=O)(=O)c2ccc(NC(=S)NC(=O)/C=C/c3ccco3)cc2)ncn1 | 25.8%
92 | CC1=NN(c2ccccc2)C(=O)C1 | 7.95%
93 | Oc1ccccc1N=Cc1c(O)ccc2ccccc12 | -5.9%
